High-throughput results: PubChem, The Scripps Research Institute Molecular Screening Center
hcDAF12 agonist: activates DAF-12 receptor from parasite H. contortus. HEK293 hcDAF-12 lit1-tk-luc reporter, luminescence; 0% DMSO, 100% Δ7-dafachronic acid. activation, % at 6.8 µM. hit rate 1.4% among 370,000;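 active = activation above the mean of all tested compounds plus 3 SD, cut at about 5.5% in these data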;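 also: 100% = response to 3 µM Δ7-dafachronic acid high control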
ssDAF-12 act: activates DAF-12 receptor from parasite S. stercoralis | HEK293 ssDAF-12/GRIP1 lit1-tk-luc reporter, luminescence; % of 3 µM dafachronic acid response | activation, % at 6.8 µM | hit rate 1% among 370,000 | AID 652126;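 active = activation above the mean over all tested compounds plus 3 SD, cut at about 0.9% in these data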;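 also: 0% = DMSO-only wells and 100% = 3 µM delta7-dafachronic acid wells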
DAX1 inh-1: inhibits human nuclear receptor DAX1; HEK293 Gal4-DAX1 luciferase reporter, luminescence; inhibition, % at 6.75 µM; hit rate 0.99% among 340,000; AID 504766;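 active = inhibition above the mean over all tested compounds plus 3 SD, cut at about 4.2% in these data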;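 also: 0% = DAX1-transfected cells with DMSO and 100% = empty-vector control cells with DMSO; inhibition shows as a rise in luminescence from relieved DAX1 repression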
hgDAF12 agonist: activates the H. glycines DAF-12 receptor ligand-binding domain; activation, % at 6.8 µM; HEK293 GAL4-hgDAF12 UAS-luciferase reporter, agonist luminescence; normalized to butyrate control; hit rate 1.8% among 370,000; AID 687014;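 active = activation above a cutoff set at the mean of all screened compounds plus 3 SD, cut at about 10% in these data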;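 also: 0% = DMSO wells and 100% = sodium butyrate wells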
DAX1 inh-2: blocks DAX1 repression of SF-1 activated StAR promoter; HEK293T StAR-luciferase reporter, SF-1/DAX-1 repression relief; inhibition, % at 6.8 µM; hit rate 1.1% among 370,000; AID 652010;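 active = inhibition above the mean over all tested compounds plus 3 SD, cut at about 3.6% in these data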;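 also: 0% = DAX-1 cells with DMSO and 100% = cells lacking DAX-1 with DMSO; higher inhibition means more luminescence from relief of DAX-1 repression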
LXR ag: activates human LXR-beta, counter-screen for hcDAF-12 agonists. shares compounds with hcDAF12 agonist. HEK293 Gal4-LXR tk-luc reporter, luminescence, 24 h; normalized: DMSO 0%, positive control 100%. activation, % at 6.8 µM. 3,400 tested, under 10 active;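 active = mean percent activation of the reporter above a cutoff set as the average over tested compounds plus their standard deviation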
Target sequence (P55055 whole entry, looked up, the tested form may be a part): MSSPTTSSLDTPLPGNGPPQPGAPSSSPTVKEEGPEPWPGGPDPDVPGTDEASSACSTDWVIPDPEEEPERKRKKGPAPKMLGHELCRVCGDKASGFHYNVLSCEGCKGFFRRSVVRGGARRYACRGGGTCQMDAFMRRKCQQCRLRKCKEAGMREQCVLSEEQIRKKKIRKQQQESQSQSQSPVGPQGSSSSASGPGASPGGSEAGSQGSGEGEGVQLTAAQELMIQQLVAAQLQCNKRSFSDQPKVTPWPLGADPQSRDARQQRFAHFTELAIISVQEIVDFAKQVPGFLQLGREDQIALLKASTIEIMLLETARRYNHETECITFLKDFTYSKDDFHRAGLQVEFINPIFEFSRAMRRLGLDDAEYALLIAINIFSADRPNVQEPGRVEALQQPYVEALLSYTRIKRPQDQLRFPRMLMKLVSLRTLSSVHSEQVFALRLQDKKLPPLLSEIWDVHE
hcDAF12 ag: confirmation of H. contortus DAF-12 agonists; activation, % at 6.8 µM; hit rate 61% among 3,400; AID 743032; shares compounds with hcDAF12 agonist; HEK293 hcDAF-12 lit1-tk-luc reporter, luminescence; % of Δ7-dafachronic acid response;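 active = mean activation across triplicate tests above the threshold derived from the earlier primary screen, cut at about 5.5% in these data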;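 also: 0% = DMSO only wells and 100% = 3 µM Δ7-dafachronic acid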
The depositor's hits bear a star; · = not tested or not shown. Rows were chosen to be rich in hits. Some 4.1% of all compounds tested hit in one or more screens of this group.

SMILES	hcDAF12 agonist	ssDAF-12 act	DAX1 inh-1	hgDAF12 agonist	DAX1 inh-2	LXR ag	hcDAF12 ag
CC(C)CNS(=O)(=O)c1ccc(CCC(=O)N2CCC(C(N)=O)CC2)cc1	-1	-1	-1	1	0	·	·
O=C(NNC(=S)NC(=O)c1ccccc1[N+](=O)[O-])c1ccccc1Cl	7.2*	-1	-1	4	0	0	0
CSc1ccccc1-c1nnc(-c2ccccc2)o1	12*	2.2*	4	13*	4.4*	1	12*
CC(C)C(C(=O)Nc1ccccc1F)N1C(=O)c2ccccc2C1=O (centres undefined)	8.0*	2.1*	1	5	0	0	5
CCOC(=O)c1sc(=NC(=O)c2ccc(C)cc2)n(C)c1C	9.7*	1.2*	2	11*	4	1	9.7*
Cc1cc(CN(C)C(=O)c2ccc3nc(Cc4ccccc4F)oc3c2)n[nH]1	-2	-1	0	0	-1	·	·
COc1ccc(NC(=O)c2cc(OC)c(OC)c(OC)c2)cn1	-2	-2	0	1	1	·	·
COc1ccc(Cl)cc1NC(=O)COC(=O)c1ccc(Cl)nc1	6.7*	1	0	5	0	0	2
CC(C)CSc1nnc(-c2ccco2)n1C	1	-1	·	8	-1	·	·
Cc1ccc(-c2nnc(N3CCCCC3)c3ccccc23)cc1S(=O)(=O)NCC1CCCO1 (centres undefined)	-2	-1	-2	-4	-1	·	·
Cn1c(C(=O)NCCCN2CCCCCC2)cc2c(=O)n(C)c3ccccc3c21	0	0	4	4	1	·	·
COc1ccc(CN(CCN2CCOCC2)C(=O)c2cc(F)cc(F)c2)cc1OC	-1	-1	·	-3	0	·	·
Cc1ccc(C(NC(=O)C2CCN(Cc3ccc(Oc4ccccc4)cc3)CC2)c2ccccn2)cc1 (centres undefined)	-1	-1	·	7	0	·	·
CC(C)(C)NC(=O)c1ccncc1	-2	-1	-1	-2	0	·	·
Cc1cc(C)cc(C(=O)OCCCN(C)C2CN(Cc3cn(Cc4ccccc4C(F)(F)F)nn3)S(=O)(=O)C2)c1 (centres undefined)	-3	-2	·	-1	-3	·	·
Oc1ccc(-c2cn3cc(C(F)(F)F)ccc3n2)cc1	7.7*	1	-4	12*	4	3	9.0*
COc1ccc(N=Cc2c(O)[nH]c3ccccc23)cc1	6.9*	1.1*	1	13*	4.2*	2	11*
COc1ccc(CCNC(=O)COC(=O)C23CC4CC(CC(C4)C2)C3)cc1	6.8*	0	-2	5	-2	0	1
CCOC(=O)c1sc2nc(-c3ccccc3)ccc2c1N	9.0*	0	2	24*	4.3*	2	11*
CCN(Cc1cn(Cc2ccccc2)nn1)S(=O)(=O)c1ccc(N2CCCC2)cc1Br	-2	-2	·	2	-2	·	·
O=C1CCC[C@@H]2Cc3nc4ccc(O)cc4cc3[C@@H]3CCN1[C@H]23	1	0	1	-2	1	·	·
Cc1ccc(Cc2c(-c3ccc(F)cc3)nc3ccc(Br)cn23)cc1	2	-1	·	6	1	·	·
O=C(Nc1nccs1)C(=O)c1c[nH]c2ccccc12	6.5*	1.8*	1	9	3	1	8.0*
CC(=O)Nc1ccc(-c2csc(Nc3cc(C)ccn3)n2)cc1	-4	-3	-1	2	-3	·	·
O=S(=O)(Nc1nc2ccccc2nc1N1CCN(c2ccccc2)CC1)c1ccc(F)cc1	8.3*	1	-1	0	0	0	5
SMILES	hcDAF12 agonist	ssDAF-12 act	DAX1 inh-1	hgDAF12 agonist	DAX1 inh-2	LXR ag	hcDAF12 ag
Oc1ccc(/C=C/c2ccc3ccccc3n2)cc1	1	-2	-7	0	0	·	·
Oc1[nH]c2ccccc2c1C=Nc1ccc2c(c1)OCCO2	8.4*	1	2	13*	3	1	6.9*
O=C(C1=C(O)C(=O)N(CC2CCCO2)C1c1ccc(Cl)cc1)c1ccco1 (centres undefined)	0	-1	0	2	0	·	·
C=CCN1C(=O)[C@H](CC(=O)NCc2cccc(C(F)(F)F)c2)[C@@]2(C(=O)OCC)CCCC=C12	-1	-1	·	5	-1	·	·
Cn1c(C(=O)Nc2ccccc2)cc2sccc21	7.0*	1.4*	4	11*	1	1	12*
CC(OC(=O)c1cc(=O)c2cc(Cl)ccc2o1)C(=O)N1CCCC1 (centres undefined)	-1	-1	2	3	-1	·	·
Cc1ccc2nc(-c3ccc(O)c(O)c3)cn2c1	9.4*	0	-3	8	2	1	9.9*
COc1ccc(OC)c(N=c2oc3cc(O)ccc3cc2C(N)=O)c1	-1	-2	0	1	-1	·	·
O=C(CCn1c(=S)oc2ccccc21)Nc1cccc(F)c1	7.5*	-1	-1	-1	0	-1	-2
Cc1nc(-c2ccc(O)c(O)c2)cs1	0	-1	1	1	0	·	·
O=C(CCc1nnc(Cc2c[nH]c3ccccc23)o1)NC1CCCC1	4	0	0	1	0	·	·
CC(C)CCN1CCN(Cc2cc3ccccc3[nH]2)CC1CCO (centres undefined)	6.9*	0	0	0	0	0	7.0*
O=C(/C(=C(\[O-])c1ccccc1)[n+]1ccc2ccccc2c1)c1ccccc1	8.1*	1	0	3	1	0	5
Cc1cccc(Nc2nn3c(=O)c4ccccc4nc3s2)c1	2	-1	2	5	0	·	·
Cc1cccc2cc3c(nc12)-c1ccccc1C3=O	7.2*	0	1	2	1	0	5
C/C(=N\N=C(/N)c1nonc1N)c1ccc2c(c1)OCO2	7.1*	0	1	11*	4	2	5
Cc1cc(NC(=O)CCc2ccccc2)c([N+](=O)[O-])cc1C	-1	-1	0	2	0	·	·
CC(NCc1ccco1)C(=O)N1CCN(c2ccc(F)cc2)CC1 (centres undefined)	-1	-1	·	5	0	·	·
Cc1ccc(NC2=Nc3ccccc3CS2)cc1	15*	1.6*	-1	19*	3	2	14*
O=C(c1[nH]c(C(F)(F)F)nc1-c1ccccc1)N1CCN(c2ncccn2)CC1	0	-1	·	1	-1	·	·
N#C/C(=C\Nc1ccc2cn[nH]c2c1)c1nc(-c2ccc(Cl)cc2)cs1	7.3*	0	2	2	0	-1	3
